About 83,000 compounds went through this panel and 20% of them were active in at least one assay; those are over-represented in the sample as a whole.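 Single-dose data. Exposure time 48 hours. Values below 10 considered active.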 Activity calls are given as the source filed them.
Experiments:
Experiment in all cases: NCI-60 one-dose screen, 48 h (100 = growth as untreated, 0 = no growth, -100 = all killed)
Conditions in all cases: 10 µM unless noted
T-47D breast = system: T-47D breast
BT-549 breast = system: BT-549 breast
MDA-MB-435 melanoma = system: MDA-MB-435 melanoma
SW-620 colon = system: SW-620 colon
MCF7 breast = system: MCF7 breast
HCT-116 colon = system: HCT-116 colon
HCC-2998 colon = system: HCC-2998 colon
KM12 colon = system: KM12 colon

Measured: growth

CSc1nc(N)n2nccc2n1
inactive: T-47D breast 102% | BT-549 breast 99.6% | MDA-MB-435 melanoma 98.3% | SW-620 colon 97.9% | MCF7 breast 96% | HCT-116 colon 99.2% | HCC-2998 colon 100% | KM12 colon 114%

CCOc1ccc(/C=N/NC(=O)c2cccc3ccccc23)cc1OCC
inactive: T-47D breast 86.1% | BT-549 breast 86.5% | MDA-MB-435 melanoma 111% | SW-620 colon 105% | MCF7 breast 92.9% | HCT-116 colon 103% | HCC-2998 colon 105% | KM12 colon 103%

CCOc1ccc(Br)cc1/C=C(\C#N)c1ccc([N+](=O)[O-])cc1
inactive: T-47D breast 66.4% | BT-549 breast 96.5% | MDA-MB-435 melanoma 85% | SW-620 colon 86.6% | MCF7 breast 23.4% | HCT-116 colon 67.9% | KM12 colon 94.5%

COc1ccc(-c2cn3ccnc3c(-c3ccc4ncn(C5CCCCC5)c4c3)n2)cc1
active: T-47D breast -8.6% | MDA-MB-435 melanoma -18.6% | HCT-116 colon 8.72%
inactive: BT-549 breast 31.1% | SW-620 colon 22.2% | MCF7 breast 19.8% | HCC-2998 colon 37.4% | KM12 colon 16.8%

CC(O)C(N)=O (configuration not stated)
inactive: T-47D breast 94.7% | BT-549 breast 102% | MDA-MB-435 melanoma 103% | SW-620 colon 105% | MCF7 breast 94.6% | HCT-116 colon 94.2% | HCC-2998 colon 100% | KM12 colon 103%

CCCCCCC(=O)C(C)C
inactive: T-47D breast 110% | BT-549 breast 102% | MDA-MB-435 melanoma 103% | SW-620 colon 106% | MCF7 breast 102% | HCT-116 colon 101% | HCC-2998 colon 105% | KM12 colon 103%

O=Nc1c(-c2c(O)[nH]c3cc(Br)ccc23)[nH]c2ccccc12
inactive: BT-549 breast 40% | MDA-MB-435 melanoma 31.4%
active: T-47D breast -31.1% | SW-620 colon -92.5% | MCF7 breast -40% | HCT-116 colon -67.3% | KM12 colon -89.9%

CCOC(=O)C1=NN(c2ccccc2)C2=NC(=O)/C(=C\c3cn(-c4ccccc4)nc3-c3cc4ccccc4o3)C(=O)N12
inactive: T-47D breast 86.6% | BT-549 breast 97.4% | MDA-MB-435 melanoma 108% | SW-620 colon 91.9% | MCF7 breast 75.6% | HCT-116 colon 89.1% | HCC-2998 colon 101% | KM12 colon 97.5%

C=CCN(C)C
inactive: T-47D breast 117% | BT-549 breast 101% | MDA-MB-435 melanoma 97.1% | SW-620 colon 105% | MCF7 breast 101% | HCT-116 colon 105% | HCC-2998 colon 110% | KM12 colon 108%

CNc1ccc(Nc2ccc(S(=O)(=O)O)cc2)c2c1C(=O)c1ccccc1C2=O
inactive: T-47D breast 110% | BT-549 breast 99.5% | MDA-MB-435 melanoma 95% | SW-620 colon 112% | MCF7 breast 97% | HCT-116 colon 109% | HCC-2998 colon 112% | KM12 colon 108%

Cc1cc(CSc2ccc(Cl)cc2)ccc1N
inactive: T-47D breast 84.1% | BT-549 breast 55.6% | MDA-MB-435 melanoma 104% | SW-620 colon 126% | MCF7 breast 112% | HCT-116 colon 101% | HCC-2998 colon 97.7% | KM12 colon 70.7%

Cc1ccc(C(=O)C(Br)C(Br)c2ccccc2)cc1 (configuration not stated)
inactive: T-47D breast 71.5% | BT-549 breast 104% | MDA-MB-435 melanoma 99.8% | SW-620 colon 27.8% | MCF7 breast 25.7% | HCC-2998 colon 116% | KM12 colon 99.1%
active: HCT-116 colon -65.7%

CCOC(=O)C1CCCN1C(=O)C1(NC(C)=O)CCCC1 (configuration not stated)
inactive: T-47D breast 100% | BT-549 breast 95.5% | MDA-MB-435 melanoma 103% | SW-620 colon 99.6% | MCF7 breast 99.3% | HCT-116 colon 96.4% | HCC-2998 colon 108% | KM12 colon 91.2%

O=C(O)c1occ(Cl)c1Cl
inactive: T-47D breast 103% | BT-549 breast 130% | MDA-MB-435 melanoma 98.5% | SW-620 colon 104% | MCF7 breast 111% | HCT-116 colon 116% | HCC-2998 colon 104% | KM12 colon 110%

CCOc1nc(-c2ccccc2)cc2c(O)c(C(=O)N/N=C/c3ccccc3O)[nH]c(=O)c12
inactive: T-47D breast 94% | BT-549 breast 97.8% | MDA-MB-435 melanoma 113% | SW-620 colon 74.9% | MCF7 breast 72.8% | HCT-116 colon 88.3% | KM12 colon 80.6%

— PubChem BioAssay (NCI)
